Most compounds without a hit are left out; they make up all but 8.1% or so of the library.
MITF inh – blocks MITF activity; TRPM1 promoter luciferase, luminescence, 24 h; inhibition, % (concentration not given with the values); actives 0.28% (n = 37,000); AID 2240; in the data active = inhibition above about 85%; inconclusive = no clear call, values can overlap the other calls; inactive = below about 68%;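 note: human melanocyte line stably carrying TRPM1 promoter luciferase reporter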
NOMO-1 viab – STK33 inhibitor candidate reducing NOMO-1 cell viability; actives 7.5% (n = 37,000); NOMO-1 AML viability, CellTiter-Glo luminescence, 72 h; inhibition, % (test concentration not listed); AID 2330; in the data active = inhibition above about 80%; inconclusive = no clear call, values can overlap the other calls
Shh pathway inh – blocks Sonic Hedgehog signaling; Shh-LIGHT2 Gli-luciferase reporter, 30 h; inhibition, % (test concentration not listed); actives 2.1% (n = 22,000); AID 2313;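 active = mean inhibition across valid replicates above about 65%, limit read from the data; inconclusive = mean under the limit, yet half or more replicates past it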;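 note: pathway switched on by Shh-conditioned medium diluted 1 in 25 in low serum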
Each line names hits and unclear results; the compound was inactive in the other large screens.

N#CCCN(Cc1ccco1)C(=S)Nc1ccccc1	none (no result: Shh pathway inh)
COc1cc(OC)c(C2=NOC(C(=O)NCc3ccco3)C2)cc1Cl (centres undefined)	NOMO-1 viab 128.7 (no result: Shh pathway inh)
C[C@@H]1CN([C@H](C)CO)C(=O)c2cccc(NC(=O)Nc3ccc(F)cc3)c2O[C@H]1CN(C)C(=O)Nc1ccccc1	none
Cc1ccc2c(c1)NC(C(F)(F)F)(C(F)(F)F)NC2=O	none
C[C@@H]1CN([C@H](C)CO)C(=O)c2cccc(NC(=O)Nc3ccc(C(F)(F)F)cc3)c2O[C@@H]1CN(C)CC1CCCCC1	none
C/C=C/C=C/C(=O)O[C@@H]1C=C(CO)[C@](O)(CO)[C@@]2(C)CCCC(C)(C)[C@H]12	none
C[C@@H]1CN([C@@H](C)CO)C(=O)c2cc(NS(=O)(=O)c3cccs3)ccc2O[C@@H]1CN(C)Cc1ccc(-c2ccccc2)cc1	NOMO-1 viab 91
C[C@H](CO)N1C[C@H](C)[C@@H](CN(C)CC2CC2)Oc2c(NC(=O)Nc3ccc(C(F)(F)F)cc3)cccc2C1=O	NOMO-1 viab 99
C[C@H]1CN([C@@H](C)CO)C(=O)c2cccc(NC(=O)Nc3ccc(F)cc3)c2O[C@H]1CN(C)S(=O)(=O)c1ccc(Cl)cc1	NOMO-1 viab 100, Shh pathway inh 108
C[C@@H]1CN([C@H](C)CO)C(=O)c2cc(NC(=O)Nc3ccc(C(F)(F)F)cc3)ccc2O[C@H]1CN(C)CC1CCCCC1	NOMO-1 viab 103.4 (no result: Shh pathway inh)
COc1ccc(Cl)cc1N(CC(=O)N1CCN(c2cccc(Cl)c2)CC1)S(C)(=O)=O	none (no result: Shh pathway inh)
Cc1ccc(C(C)C)c(OCCSc2nc(N)cc(N)n2)c1	none (no result: Shh pathway inh)
COc1ccc(NC(=O)CS(=O)(=O)c2ccc3ccccc3c2)cc1	none (no result: Shh pathway inh)
CCn1c(SCC(=O)Nc2c(F)cc(F)cc2Br)nnc1-c1ccccc1F	none (no result: Shh pathway inh)
C[C@@H]1CN([C@H](C)CO)C(=O)c2cc(NC(=O)Nc3ccccc3)ccc2O[C@@H]1CN(C)Cc1ccc(Oc2ccccc2)cc1	none (no result: Shh pathway inh)
CCOC(=O)N1CCc2c(sc3ncn(Cc4ccc(Cl)cc4)c(=O)c23)C1	Shh pathway inh 95.1
CCOc1ccc(NC(=O)Cn2nc([N+](=O)[O-])cc2C)cc1	none (no result: Shh pathway inh)
C[C@H](CO)N1C[C@H](C)[C@@H](CN(C)C)Oc2ccc(NS(=O)(=O)c3ccc(F)cc3)cc2C1=O	none
C[C@H](CO)N1C[C@H](C)[C@@H](CN(C)Cc2ccc(C(F)(F)F)cc2)Oc2ccc(NS(=O)(=O)c3ccccc3)cc2C1=O	none (no result: Shh pathway inh)
Nc1ncnc2c1c(I)cn2C1OC(CO)C(O)C1O (centres undefined)	MITF inh 88, NOMO-1 viab 114
C[C@@H]1CN([C@H](C)CO)C(=O)c2cc(NC(=O)Cc3cn(C)c4ccccc34)ccc2O[C@H]1CN(C)Cc1ccc(C(F)(F)F)cc1	none (no result: Shh pathway inh)
CC(C)(C)C1CCc2c(sc(NC(=O)COc3ccccc3Cl)c2C(N)=O)C1 (centres undefined)	NOMO-1 viab 104 (no result: Shh pathway inh)
Cc1ccc(S(=O)(=O)Nc2ccc3c(c2)C(=O)N([C@H](C)CO)C[C@H](C)[C@H](CN(C)C(=O)NC2CCCCC2)OCCCC[C@@H](C)O3)cc1	none
Cc1ccc2cc3c(nc2c1)N(c1ccccc1)CC3	none (no result: Shh pathway inh)
Cc1cccc(N=Cc2c(O)n(-c3ccccc3)c(=O)c3ccccc23)c1	NOMO-1 viab 91
CC(C)NC(=O)Nc1ccc2c(c1)CC(=O)N([C@@H](C)CO)C[C@@H](C)[C@@H](CN(C)C(=O)NC(C)C)O2	none
COc1ccc2ccc(=O)oc2c1CC(O)C(C)(C)OC (centres undefined)	none
COC(=O)c1ccccc1NC(=O)COc1ccc([N+](=O)[O-])c(C)c1	none (no result: Shh pathway inh)
C[C@@H]1CN([C@H](C)CO)C(=O)c2cccc(NC(=O)NC3CCCCC3)c2O[C@H]1CN(C)Cc1ccc(C(=O)O)cc1	none
C[C@H](CO)N1C[C@H](C)[C@@H](CN(C)CC2CCCCC2)Oc2c(NC(=O)c3ccc(-c4nccs4)cc3)cccc2C1=O	NOMO-1 viab 103.8
CC(NC(=O)/C=C/C(=O)O)C(=O)NC(C(=O)NC(Cc1c[nH]c2ccccc12)C(=O)O)C(C)c1c[nH]c2ccccc12 (centres undefined)	none
COc1ccc(CN(C)C[C@H]2Oc3c(NS(=O)(=O)c4c(C)noc4C)cccc3C(=O)N([C@H](C)CO)C[C@H]2C)cc1	none
O=C(CSc1ccc2ccccc2n1)Nc1ccnc2ccccc12	none (no result: Shh pathway inh)
Cc1ccc([N+](=O)[O-])c(OCCCCn2cncn2)c1	none (no result: Shh pathway inh)
COc1ccc(CCC(=O)CCc2ccc(OC)cc2)cc1	none
Cc1ccc2cccc(S(=O)(=O)N3CCC(C(=O)O)CC3)c2n1	none (no result: Shh pathway inh)
OC(CCN1CCCCC1)(c1ccccc1)C1CCCCC1 (centres undefined)	none
C[C@@H]1CN([C@H](C)CO)C(=O)c2cc(NC(=O)Cn3cnnn3)ccc2O[C@@H]1CN(C)S(=O)(=O)c1cn(C)cn1	none
Cc1ccc(NC(=O)c2ccc(OC(=O)CN3C(=O)c4ccccc4C3=O)cc2)cc1	none (no result: Shh pathway inh)
C[C@H](CO)N1C[C@H](C)[C@H](CN(C)Cc2ccc(C(=O)O)cc2)Oc2c(NC(=O)NC3CCCCC3)cccc2C1=O	none
COC(=O)c1ccc(NC(=O)C2Cc3ccccc3CN2S(=O)(=O)c2ccc(F)cc2)cc1 (centres undefined)	none (no result: Shh pathway inh)
COC(=O)c1ccccc1NC(=O)C1CC(c2cc(Cl)c(OC)cc2OC)=NO1 (centres undefined)	none (no result: Shh pathway inh)
COC(=O)COc1cccc(NC(=O)c2ccc(-c3ccccc3)cc2)c1	NOMO-1 viab 113 (no result: Shh pathway inh)
O=C(CSc1nc2ccccc2o1)Nc1ccc(I)cc1	none (no result: Shh pathway inh)
O=C(Nc1ccc(OCc2nc3ccccc3s2)cc1)c1cccc(I)c1	NOMO-1 viab 105 (no result: Shh pathway inh)
O=c1[nH][nH]c(=O)n1CCCc1cc2cccc3ccc4cccc1c4c32	none
C[C@H]1CN([C@@H](C)CO)C(=O)c2cc(NC(=O)CCCCCC(=O)Nc3ccccc3N)ccc2O[C@H]1CN(C)Cc1ccc(-c2ccccc2)cc1	NOMO-1 viab 109 (no result: Shh pathway inh)
O=C(CSc1nnc(-c2cccc(Cl)c2)n1-c1ccccc1)Nc1ccccc1-c1ccccc1	NOMO-1 viab 142.0 (no result: Shh pathway inh)
C[C@@H]1CN([C@H](C)CO)C(=O)c2cccc(NC(=O)Nc3ccc4c(c3)OCO4)c2O[C@@H]1CN(C)Cc1ccc2c(c1)OCO2	none
CCOC(=O)c1cnc2ccc(OCC)cc2c1N1CCN(c2ccccc2)CC1	none
C[C@@H]1CN([C@H](C)CO)C(=O)c2cccc(NC(=O)Nc3ccc(F)cc3)c2O[C@H]1CN(C)S(=O)(=O)c1ccccc1	none
C[C@@H]1CN([C@H](C)CO)C(=O)Cc2cc(NC(=O)Nc3ccc(F)cc3)ccc2O[C@@H]1CN(C)Cc1ccc(C(F)(F)F)cc1	NOMO-1 viab inconclusive
O=C(CSc1nnc(-c2ccncc2)n1-c1ccccc1)c1c[nH]c2ccccc12	none (no result: Shh pathway inh)
C[C@@H]1CN([C@@H](C)CO)C(=O)c2cccc(NC(=O)Nc3ccc(C(F)(F)F)cc3)c2O[C@@H]1CN(C)C(=O)Nc1ccc(C(F)(F)F)cc1	NOMO-1 viab 115
Cc1cc(C(=O)Nc2cccc3c2O[C@H](CN(C)Cc2ccc(Cl)c(Cl)c2)[C@H](C)CN([C@@H](C)CO)C3=O)n(C)n1	none
C[C@@H]1CN([C@H](C)CO)C(=O)c2cccc(NS(=O)(=O)c3ccc(F)cc3)c2O[C@@H]1CN(C)C(=O)Nc1cccc2ccccc12	none
N#CC1=C(N)C(C#N)=c2s/c(=C/c3cccc(F)c3)c(=O)n2C1c1cccc(F)c1 (centres undefined)	NOMO-1 viab 115.7
C[C@H]1CN([C@@H](C)CO)C(=O)c2cccc(N(C)C)c2O[C@H]1CN(C)C(=O)NC1CCCCC1	none
C[C@@H]1CN([C@H](C)CO)C(=O)c2cc(NS(=O)(=O)c3cccs3)ccc2O[C@H]1CN(C)Cc1ccc(-c2ccccc2)cc1	none (no result: Shh pathway inh)
